# Assays:
# [1] = molecular target: MAP/microtubule affinity-regulating kinase 3 (Homo sapiens) (UniProt P27448); conditions: at 1 µM;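 further: reported values are averaged percent inhibition of MARK3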
# [2] = molecular target: T1, MAP/microtubule affinity-regulating kinase 4 (Homo sapiens) (UniProt Q96L34); conditions: at 0.1 µM
# T1 sequence (whole entry): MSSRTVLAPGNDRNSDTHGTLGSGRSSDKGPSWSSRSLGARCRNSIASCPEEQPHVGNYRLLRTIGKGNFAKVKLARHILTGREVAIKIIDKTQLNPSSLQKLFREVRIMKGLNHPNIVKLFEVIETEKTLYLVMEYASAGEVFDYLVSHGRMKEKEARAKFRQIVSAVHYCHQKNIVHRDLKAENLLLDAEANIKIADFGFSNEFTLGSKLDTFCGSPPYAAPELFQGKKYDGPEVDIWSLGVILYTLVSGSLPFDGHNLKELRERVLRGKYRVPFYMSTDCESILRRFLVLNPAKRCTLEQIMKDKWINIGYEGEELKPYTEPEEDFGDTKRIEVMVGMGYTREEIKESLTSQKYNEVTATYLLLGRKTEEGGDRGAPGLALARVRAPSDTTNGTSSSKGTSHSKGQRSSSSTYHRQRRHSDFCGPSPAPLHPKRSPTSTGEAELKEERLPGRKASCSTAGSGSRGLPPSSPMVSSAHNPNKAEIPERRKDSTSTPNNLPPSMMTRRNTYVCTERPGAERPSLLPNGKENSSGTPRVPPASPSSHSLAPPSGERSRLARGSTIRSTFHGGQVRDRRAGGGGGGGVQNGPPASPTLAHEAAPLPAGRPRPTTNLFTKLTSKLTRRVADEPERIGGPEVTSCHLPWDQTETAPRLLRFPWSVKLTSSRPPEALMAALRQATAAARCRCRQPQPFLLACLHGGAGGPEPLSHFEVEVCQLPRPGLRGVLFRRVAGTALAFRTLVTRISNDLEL
# [3] = molecular target: T1, MAP/microtubule affinity-regulating kinase 4 (Homo sapiens); conditions: at 1 µM
# [4] = molecular target: Maternal embryonic leucine zipper kinase (Homo sapiens) (UniProt Q14680); conditions: at 0.1 µM
# [5] = molecular target: Maternal embryonic leucine zipper kinase (Homo sapiens) (UniProt Q14680); conditions: at 1 µM
# [6] = molecular target: MAP kinase-interacting serine/threonine-protein kinase 1 (Homo sapiens) (UniProt Q9BUB5); conditions: at 0.1 µM
# [7] = molecular target: MAP kinase-interacting serine/threonine-protein kinase 1 (Homo sapiens) (UniProt Q9BUB5); conditions: at 1 µM
# [8] = molecular target: MAP kinase-interacting serine/threonine-protein kinase 2 (Homo sapiens) (UniProt Q9HBH9); conditions: at 0.1 µM
# [9] = molecular target: MAP kinase-interacting serine/threonine-protein kinase 2 (Homo sapiens) (UniProt Q9HBH9); conditions: at 1 µM
# [10] = molecular target: Serine/threonine-protein kinase MARK2 (Homo sapiens) (UniProt Q7KZI7); conditions: at 0.1 µM;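 further: mean percent inhibition of PAR-1Balpha kinase activity, reported from the GSK PKIS screen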
# Chain of Serine/threonine-protein kinase MARK2 (Homo sapiens) (Q7KZI7 whole entry): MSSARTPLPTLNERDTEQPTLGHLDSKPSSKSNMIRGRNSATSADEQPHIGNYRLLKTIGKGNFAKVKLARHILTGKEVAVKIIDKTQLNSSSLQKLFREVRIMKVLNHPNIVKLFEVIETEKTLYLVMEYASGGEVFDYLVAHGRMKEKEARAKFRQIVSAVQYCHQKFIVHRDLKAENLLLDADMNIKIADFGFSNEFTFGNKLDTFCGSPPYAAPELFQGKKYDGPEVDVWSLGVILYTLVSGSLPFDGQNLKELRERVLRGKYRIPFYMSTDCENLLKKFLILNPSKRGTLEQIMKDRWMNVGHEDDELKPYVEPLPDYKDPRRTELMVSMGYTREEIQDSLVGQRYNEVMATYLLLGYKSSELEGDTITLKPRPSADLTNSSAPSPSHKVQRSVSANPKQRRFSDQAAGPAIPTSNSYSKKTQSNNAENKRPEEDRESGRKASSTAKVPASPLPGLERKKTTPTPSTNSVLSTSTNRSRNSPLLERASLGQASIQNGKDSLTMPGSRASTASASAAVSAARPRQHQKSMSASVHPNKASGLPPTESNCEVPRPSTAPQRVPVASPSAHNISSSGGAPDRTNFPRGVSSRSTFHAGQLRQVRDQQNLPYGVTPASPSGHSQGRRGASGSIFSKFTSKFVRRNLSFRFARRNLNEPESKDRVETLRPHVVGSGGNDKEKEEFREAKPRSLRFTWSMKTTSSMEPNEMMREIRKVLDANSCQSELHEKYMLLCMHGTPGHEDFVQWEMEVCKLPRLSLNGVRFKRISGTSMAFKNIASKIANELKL
# Chain of Maternal embryonic leucine zipper kinase (Homo sapiens) (Q14680 whole entry, looked up): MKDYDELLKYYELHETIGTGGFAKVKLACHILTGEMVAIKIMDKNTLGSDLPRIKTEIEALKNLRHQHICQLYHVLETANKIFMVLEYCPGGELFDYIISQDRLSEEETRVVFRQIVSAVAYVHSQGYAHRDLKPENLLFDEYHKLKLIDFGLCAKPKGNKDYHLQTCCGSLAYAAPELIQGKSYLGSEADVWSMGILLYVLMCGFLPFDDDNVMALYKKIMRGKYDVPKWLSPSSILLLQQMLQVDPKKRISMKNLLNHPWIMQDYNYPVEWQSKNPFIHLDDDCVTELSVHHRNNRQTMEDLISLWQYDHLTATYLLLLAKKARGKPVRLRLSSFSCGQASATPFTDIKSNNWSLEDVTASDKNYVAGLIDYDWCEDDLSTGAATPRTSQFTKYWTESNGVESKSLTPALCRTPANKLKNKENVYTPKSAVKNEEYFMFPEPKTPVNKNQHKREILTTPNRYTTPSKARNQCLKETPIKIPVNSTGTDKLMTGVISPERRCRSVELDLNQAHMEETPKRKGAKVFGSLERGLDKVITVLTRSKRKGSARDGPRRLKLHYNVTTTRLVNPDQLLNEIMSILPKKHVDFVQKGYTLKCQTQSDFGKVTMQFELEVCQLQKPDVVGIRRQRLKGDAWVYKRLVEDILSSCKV
# Chain of MAP/microtubule affinity-regulating kinase 3 (Homo sapiens) (P27448 whole entry, looked up): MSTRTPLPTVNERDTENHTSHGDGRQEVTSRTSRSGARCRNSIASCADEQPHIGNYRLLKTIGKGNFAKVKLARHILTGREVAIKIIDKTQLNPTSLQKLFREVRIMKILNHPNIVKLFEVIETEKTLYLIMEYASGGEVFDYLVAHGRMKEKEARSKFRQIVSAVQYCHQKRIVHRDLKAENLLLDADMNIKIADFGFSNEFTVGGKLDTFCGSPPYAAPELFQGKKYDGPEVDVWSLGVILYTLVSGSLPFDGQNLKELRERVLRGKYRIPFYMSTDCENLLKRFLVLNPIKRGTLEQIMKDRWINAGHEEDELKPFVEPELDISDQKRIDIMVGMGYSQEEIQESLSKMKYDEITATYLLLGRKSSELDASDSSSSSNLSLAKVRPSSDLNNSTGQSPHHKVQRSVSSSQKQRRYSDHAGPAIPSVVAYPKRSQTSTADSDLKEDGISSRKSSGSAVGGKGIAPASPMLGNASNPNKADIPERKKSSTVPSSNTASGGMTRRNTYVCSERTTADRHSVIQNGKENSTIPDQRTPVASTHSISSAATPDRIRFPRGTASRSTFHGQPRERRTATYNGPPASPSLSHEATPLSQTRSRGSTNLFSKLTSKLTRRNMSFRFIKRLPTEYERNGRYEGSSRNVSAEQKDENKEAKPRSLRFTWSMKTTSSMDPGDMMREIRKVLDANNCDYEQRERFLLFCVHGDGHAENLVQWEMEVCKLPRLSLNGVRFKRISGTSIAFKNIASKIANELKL
# Chain of MAP kinase-interacting serine/threonine-protein kinase 2 (Homo sapiens) (Q9HBH9 whole entry, looked up): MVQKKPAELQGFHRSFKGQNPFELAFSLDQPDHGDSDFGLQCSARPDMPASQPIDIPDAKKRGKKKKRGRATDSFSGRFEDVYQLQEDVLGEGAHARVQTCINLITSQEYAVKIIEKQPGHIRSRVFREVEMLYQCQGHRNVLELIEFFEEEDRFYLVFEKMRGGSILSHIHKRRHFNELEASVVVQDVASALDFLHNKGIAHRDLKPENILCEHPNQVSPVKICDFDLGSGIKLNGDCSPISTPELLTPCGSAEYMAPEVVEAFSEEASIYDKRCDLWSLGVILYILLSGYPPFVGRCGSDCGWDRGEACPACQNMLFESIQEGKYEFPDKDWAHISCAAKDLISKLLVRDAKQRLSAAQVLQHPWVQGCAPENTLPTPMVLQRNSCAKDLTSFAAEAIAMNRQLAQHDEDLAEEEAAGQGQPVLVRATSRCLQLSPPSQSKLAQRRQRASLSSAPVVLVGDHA
# Chain of MAP kinase-interacting serine/threonine-protein kinase 1 (Homo sapiens) (Q9BUB5 whole entry, looked up): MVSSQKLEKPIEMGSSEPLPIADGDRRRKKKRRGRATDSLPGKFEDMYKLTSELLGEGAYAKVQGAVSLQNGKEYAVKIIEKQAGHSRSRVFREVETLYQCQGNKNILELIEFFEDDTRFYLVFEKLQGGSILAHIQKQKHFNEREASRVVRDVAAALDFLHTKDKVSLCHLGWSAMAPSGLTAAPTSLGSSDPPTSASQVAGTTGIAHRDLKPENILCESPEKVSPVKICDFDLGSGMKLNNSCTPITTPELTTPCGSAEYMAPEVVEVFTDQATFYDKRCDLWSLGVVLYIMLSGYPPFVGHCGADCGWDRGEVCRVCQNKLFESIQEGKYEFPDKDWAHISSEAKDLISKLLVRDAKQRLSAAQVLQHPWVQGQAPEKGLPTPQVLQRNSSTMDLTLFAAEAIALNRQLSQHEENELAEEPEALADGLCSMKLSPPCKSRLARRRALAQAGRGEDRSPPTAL
SMILES,inhibition [1] [%],inhibition [2] [%],inhibition [3] [%],inhibition [4] [%],inhibition [5] [%],inhibition [6] [%],inhibition [7] [%],inhibition [8] [%],inhibition [9] [%],inhibition [10] [%]
CC(=O)Nc1cccc(C#Cc2cncnc2Nc2ccc(OCc3cccc(F)c3)c(Cl)c2)c1,4.64,0.9,0.69,1.32,1.11,2.02,15.4,1.16,6.2,-0.32
CCn1c(-c2nonc2N)nc2ccccc21,22.2,1.04,2.84,1.29,7.45,1.93,8.64,0.78,14.7,-0.05
O=C(O[C@H]1CN[C@H](C#Cc2cc3ncnc(Nc4ccc(Cc5ccccc5)cc4)c3s2)C1)N1CCOCC1,2.78,1.7,0.44,0.46,-1.31,2.67,7.67,9.26,48.1,-0.11
c1ccc(COc2ccc(Nc3ncnc4ccc(-c5ccco5)cc34)cc2)cc1,3.2,0.96,1.77,0.14,-3.64,1.35,5.5,2.49,8.27,-1.72
Fc1cccc(COc2ccc(Nc3ncnc4sc(-c5ccco5)cc34)cc2Cl)c1,4.54,2.34,3.94,5.07,1.45,1.99,10.1,-0.22,15.1,1.08
Fc1ccc(-c2nn3ncccc3c2-c2ccnc(Nc3ccc4c(c3)OCCO4)n2)cc1,-0.42,2.21,2.65,3.62,9.58,3.01,4.06,0.58,-0.01,-1.3
N#Cc1c(NC(=O)CN2CCOCC2)sc2c1CCCC2,5.29,1.24,1.29,3.07,1.6,3.42,6.68,1.2,6.58,1.3
COc1cccc(-c2c[nH]c3c(N/N=C/c4ccncc4)ncnc23)c1,11.8,1.97,7.5,0.82,4.88,15.4,57.1,11.8,51.1,0.99
CCCN(CCS(C)(=O)=O)Cc1ccc(-c2ccc3ncnc(Nc4ccc(OCc5cccc(F)c5)c(Cl)c4)c3c2)o1,-0.4,0.58,-0.36,3.57,3.34,3.79,9.77,2.98,10.9,-0.65
O=C(Nc1n[nH]c2cc(-c3ccc(F)cc3)ccc12)C1CC1,4.76,2,3.26,4.84,8.01,4.85,25.8,1.37,7.23,1.15
COc1ccc2[nH]c3c4[nH]c5ccc(OC)cc5c4c4c(c3c2c1)C(=O)NC4=O,33.5,3.93,15.9,22.3,77.6,6.39,11.5,8.34,18.1,1.57
COC(=O)Nc1nc2ccc(S(=O)(=O)c3ccc(NC(=O)Nc4cc(C(F)(F)F)ccc4F)cc3)cc2[nH]1,0.83,1.2,1.06,1.64,4.33,1.27,1.87,1,0.01,-2.72
COc1ccc2c(-c3ccnc(Nc4cccc(OC(F)(F)F)c4)n3)cnn2n1,6.67,1.08,3.99,1.72,11.1,3.13,9.47,2.32,8.78,-0.54
COc1ccc(-c2nn3ncccc3c2-c2ccnc(Nc3ccc4c(c3)OCCO4)n2)cc1,1.83,1.34,0.93,-1.54,2.58,0.71,0.14,-0.13,1.25,-1.35
COC(=O)Nc1nc2ccc(Oc3ccc(NC(=O)Nc4cccc(Cl)c4)cc3)cc2[nH]1,-0.32,-0.16,0.01,1.24,-2.93,1.78,4.14,-1.23,0.19,-0.4
COc1cc(Nc2nccc(Nc3ccc4c(C)n[nH]c4c3)n2)cc(OC)c1OC,9.39,1.78,8,3.21,8.73,2.01,13.5,2.68,19.2,1.57
CCn1c(-c2nonc2N)nc2c(C#CC(C)(C)O)ncc(OC3CCNCC3)c21,77.7,14,62.1,21.2,76.4,1.74,2.25,2.54,2.87,19.3

SMILES,inhibition [1] [%],inhibition [2] [%],inhibition [3] [%],inhibition [4] [%],inhibition [5] [%],inhibition [6] [%],inhibition [7] [%],inhibition [8] [%],inhibition [9] [%],inhibition [10] [%]
CCOc1ccc2c(-c3ccnc(Nc4cccc(C(F)(F)F)c4)n3)cnn2n1,0.96,1.1,1.8,1.46,3.63,2.65,4.31,-0.81,3.49,0.02
COc1cccc(-n2ncc3c(N/N=C/c4ccc(F)cc4)ncnc32)c1,6.87,1.23,2.4,2.6,5.51,4.58,17.5,4.13,13.3,1.91
CCc1nn2ncccc2c1-c1ccnc(NC2CC2)n1,3.36,2.15,2.34,2.14,5.08,5.42,17.9,2.69,8.83,1.31
Fc1ccc(-c2cc(-c3c[nH]nc3-c3ccccn3)ccn2)cc1,0.81,1.12,1.84,0.52,7.4,4.46,10.4,2.83,6.06,-3.26
N#Cc1c(NC(=O)c2ccc(F)cc2)sc2c1CCCC2,1.66,0.11,1.29,0.18,5.26,0.47,1.91,0.57,1.1,0.6
[O-][S+]1CCN(Cc2ccc(-c3ccc4ncnc(Nc5ccc(OCc6cccc(F)c6)c(Cl)c5)c4c3)o2)CC1,1.78,3.49,3.99,7.16,5.89,2.71,6.2,1.46,6.51,2.19
Cc1cccc2c1NC(=O)/C2=N\Nc1ccc(S(N)(=O)=O)cc1,2.38,1.25,2.15,3.77,2.1,1.62,2.53,0.84,1.26,0.47
COc1ccc(CNC(=O)c2ccc(-c3cc(-c4nnc(C)o4)ccc3C)cc2)cc1,0.99,2.25,1.91,0.76,1.99,4.23,9.25,4.37,8.59,1.99
CCNC(=O)O[C@H]1CN[C@H](C#Cc2cc3ncnc(Nc4ccc(OCc5cccc(F)c5)c(Cl)c4)c3s2)C1,2.72,0.88,1.97,4.18,4.99,2.75,4.73,0.73,5.72,-0.45
Nc1nc(-c2ccc(F)cc2)c(-c2ccc3ncccc3n2)s1,3.12,2.07,2.43,4.85,22.3,4.39,8.56,1.91,5.26,0.92
CS(=O)(=O)CCNCc1ccc(-c2ccc3ncnc(Nc4ccc(OCc5ccccc5)c(C(F)(F)F)c4)c3c2)o1,4.16,2.86,3.74,2.98,2.19,2.1,3.92,-0.02,4.64,0.21
Nc1ncc(-c2cccc(S(N)(=O)=O)c2)c2scc(-c3ccc(F)c(Cl)c3)c12,5.19,3.07,5.58,5.13,2.9,3.42,4.48,1.7,6.22,0.24
CNC(=O)c1cccc(C#Cc2cncnc2Nc2ccc(OCc3cccc(F)c3)c(Cl)c2)c1,23.2,-0.97,0.31,-3.3,-0.86,3.12,26.2,1.92,13.1,-2.05
CN1CCC(n2cnc(-c3ccc(F)cc3)c2-c2ccnc(Nc3ccccc3)n2)CC1,2.89,0.39,0.51,1.63,3.22,1.8,11.4,1.79,4.18,0.89
NS(=O)(=O)c1ccc(Nc2ncc(-c3ccccc3)o2)cc1,12.2,2.7,10.9,1.52,0.94,4.26,21.3,3.92,18.9,2.35
NC(=O)c1sc(-n2cnc3ccc(C(F)(F)F)cc32)cc1OCc1ccccc1Br,11.5,1.2,2.56,2.87,7.71,2.89,5.77,1.04,3.71,-0.38
COc1cc2c(cc1Nc1nc(Nc3ccsc3C(N)=O)c3cc[nH]c3n1)N(C(=O)CN(C)C)CCC2(C)C,7.59,4.25,6.44,6.08,14.8,3.09,6.26,1.36,3.03,1.24
